The full list was thinned out, with hits kept by preference.
Dicer inh: blocks human Dicer maturation of pre-miR-21; 47,000 tested, 6% active; Q9UPY3; z-score at 25 µM; cat-ELCCA pre-miR-21 Dicer processing, chemiluminescence; hits give high values; in the data active = z-score above about 3, passing the limit was not always enough;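 note: plate controls were vehicle for no effect and no enzyme for full effect; higher signal means more uncleaved substrate so more Dicer inhibition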
Target sequence (Q9UPY3 whole entry, looked up): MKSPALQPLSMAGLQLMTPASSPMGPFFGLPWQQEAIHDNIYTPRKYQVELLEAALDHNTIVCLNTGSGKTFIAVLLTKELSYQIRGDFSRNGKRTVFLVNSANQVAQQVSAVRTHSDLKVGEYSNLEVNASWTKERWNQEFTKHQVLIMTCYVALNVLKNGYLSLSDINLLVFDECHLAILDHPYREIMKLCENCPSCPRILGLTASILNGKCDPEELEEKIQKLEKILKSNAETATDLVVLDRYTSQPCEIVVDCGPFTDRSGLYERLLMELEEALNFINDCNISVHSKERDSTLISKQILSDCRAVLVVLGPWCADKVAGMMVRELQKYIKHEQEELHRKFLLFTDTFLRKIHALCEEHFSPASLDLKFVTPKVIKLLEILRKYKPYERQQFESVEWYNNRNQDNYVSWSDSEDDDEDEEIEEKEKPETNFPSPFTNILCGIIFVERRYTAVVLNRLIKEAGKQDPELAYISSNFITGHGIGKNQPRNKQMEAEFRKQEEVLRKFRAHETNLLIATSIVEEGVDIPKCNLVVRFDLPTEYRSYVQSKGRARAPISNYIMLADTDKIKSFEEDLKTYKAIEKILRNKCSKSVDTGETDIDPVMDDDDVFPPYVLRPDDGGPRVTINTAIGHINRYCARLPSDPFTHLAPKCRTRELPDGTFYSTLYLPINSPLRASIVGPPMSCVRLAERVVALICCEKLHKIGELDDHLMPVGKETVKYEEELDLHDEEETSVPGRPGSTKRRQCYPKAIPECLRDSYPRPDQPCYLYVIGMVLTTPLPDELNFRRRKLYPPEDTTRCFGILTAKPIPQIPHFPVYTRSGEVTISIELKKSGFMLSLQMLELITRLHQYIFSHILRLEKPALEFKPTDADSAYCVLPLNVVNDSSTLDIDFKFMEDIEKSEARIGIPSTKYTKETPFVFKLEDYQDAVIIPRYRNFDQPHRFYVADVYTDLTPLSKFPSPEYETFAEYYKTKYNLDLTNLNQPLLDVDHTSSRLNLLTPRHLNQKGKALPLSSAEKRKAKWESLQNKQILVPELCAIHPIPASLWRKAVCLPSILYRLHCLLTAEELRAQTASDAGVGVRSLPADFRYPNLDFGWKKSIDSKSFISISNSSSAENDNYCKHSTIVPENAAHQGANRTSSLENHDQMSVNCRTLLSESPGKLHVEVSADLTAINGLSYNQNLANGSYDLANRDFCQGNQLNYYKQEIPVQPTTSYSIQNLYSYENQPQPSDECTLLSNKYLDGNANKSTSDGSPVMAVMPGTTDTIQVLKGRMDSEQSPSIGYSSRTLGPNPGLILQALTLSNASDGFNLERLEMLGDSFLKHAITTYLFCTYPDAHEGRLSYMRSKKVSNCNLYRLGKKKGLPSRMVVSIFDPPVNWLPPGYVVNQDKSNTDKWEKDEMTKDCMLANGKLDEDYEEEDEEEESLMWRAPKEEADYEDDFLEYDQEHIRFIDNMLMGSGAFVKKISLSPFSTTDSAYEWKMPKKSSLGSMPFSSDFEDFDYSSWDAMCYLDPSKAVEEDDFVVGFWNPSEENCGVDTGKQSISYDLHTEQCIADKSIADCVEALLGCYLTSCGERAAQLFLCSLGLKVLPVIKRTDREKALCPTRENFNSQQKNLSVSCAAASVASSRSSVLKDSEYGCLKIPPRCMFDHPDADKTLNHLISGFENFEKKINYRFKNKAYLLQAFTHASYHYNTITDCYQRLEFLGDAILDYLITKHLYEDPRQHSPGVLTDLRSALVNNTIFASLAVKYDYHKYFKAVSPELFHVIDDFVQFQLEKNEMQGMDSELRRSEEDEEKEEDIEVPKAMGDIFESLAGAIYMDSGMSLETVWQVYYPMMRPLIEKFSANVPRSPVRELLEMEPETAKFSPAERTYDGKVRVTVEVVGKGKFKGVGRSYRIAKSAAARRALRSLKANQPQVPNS
* marks the source's active call; other numbers are inactive results.

SMILES	Dicer inh
O=C(Cn1nnc(-c2cc(C(F)(F)F)cc(C(F)(F)F)c2)n1)c1ccccc1	2.34
COc1ccccc1N=C(N)SCc1ccccc1	5.87*
Cc1ccc(C(=O)c2cc(O)c(O)c([N+](=O)[O-])c2)cc1	8.45*
CCn1c2ccccc2c2cc(CN3CCC(N4CCCCC4)CC3)ccc21	-0.94
CC1CC(=O)N(c2ccc(F)cc2F)C(=O)C1	0.35
CCCCSC1=C(C#N)C(=O)NC(C(C)C)S1 (configuration not stated)	-3.44
Fc1cccc(CN2CCN(CC3CC=CCC3)CC2)c1 (configuration not stated)	-0.36
CCOC(=O)/C(C#N)=C/Nc1ncccc1C	-1.08
Cc1cc(=O)[nH]c(SCC(=O)C(C)(C)C)n1	0.9
COc1cc(C2NC(=O)c3c(sc4c3CCCC4)N2)cc(OC)c1OC (configuration not stated)	-0.42
CC(CCC(=O)NCC(=O)O)C1CCC2C3C(O)CC4CC(O)CCC4(C)C3CCC12C (configuration not stated)	-0.97
Cc1ccc(CNS(=O)(=O)c2cccs2)n1C	2.56
COc1ccc(O)c(C2=NN3C(C2)c2ccccc2OC3c2ccsc2)c1 (configuration not stated)	5.45*
O=C1C2C3c4ccccc4C(C(=O)O)(c4ccccc43)C2C(=O)N1c1ccccc1 (configuration not stated)	0.12
Cc1c(/C=C/c2ccnc(SCc3ccccc3)n2)sc2ccccc12	0.01
CN1CCN(C(=O)N2c3ccccc3Sc3ccccc32)CC1	3.39*
CCOC(=O)C(NC(C)=O)(OC(C)C)C(F)(F)F (configuration not stated)	-1.34
CCOC(=O)C1=C(c2ccccc2)Nc2ncnn2C1c1ccc(F)cc1 (configuration not stated)	-0.11
C=CCNc1oc(-c2ccc(F)cc2)nc1C#N	-0.55
CC1=C(C(=O)OCC2CCCO2)C(c2cccc(C)c2)C2=C(CC(C)(C)CC2=O)N1 (configuration not stated)	2.23
COc1ccc(O)c(C(=O)C2c3ccccc3C(=O)N2c2ccc(C)cc2)c1 (configuration not stated)	7.95*
CCc1c(C)sc(NC(=O)c2cc3n(n2)C(C(F)(F)F)CC(c2ccco2)N3)c1C#N (configuration not stated)	3.98*
CN(C)c1ncnc2c1C(c1ccc(Br)cc1)c1c(ncnc1N(C)C)O2	4.98*
COc1ccc(CN2C(=O)C(C)SC2c2cccnc2)cc1 (configuration not stated)	15.4
CSc1nn(-c2ccccc2)cc1/C(N)=N/O	6.04*
SMILES	Dicer inh
CCCCc1nc2oc(C(=O)c3ccccc3)c(N)c2c2c1COC(C)(C)C2	1.8
CS(=O)(=N/C=C(\C#N)C(=O)c1ccccc1)c1ccc(OC(=O)c2ccc(Cl)cc2)cc1 (configuration not stated)	0.19
NC(=S)COc1cccc(Cl)c1	-1.58
Oc1ccccc1/C=N/Nc1nnc2c(n1)[nH]c1ccccc12	3.4*
Cc1ccc(C)n1-c1cccc2ccccc12	-1.87
OCCN(CCO)c1ncnc2c1sc1nc(N3CCOCC3)c3c(c12)CCCC3	-0.37
Fc1cccc(F)c1NC(=S)Nc1cc(C(F)(F)F)cc(C(F)(F)F)c1	1.79
Cc1cc(C)c(NC(=O)CS(=O)(=O)c2ccc(C(F)(F)F)cc2[N+](=O)[O-])c(C)c1	-0.5
CCOC(=O)C(CC)Oc1ccc2c(=O)c(-c3ccc(Cl)cc3)coc2c1 (configuration not stated)	1.07
O=C(O)CC(CC(=O)O)c1ccc(Cl)cc1Cl	-2.23
CC1(CC(=O)c2ccc(Br)cc2)C(=O)OC(c2ccccc2)C(C)(C)C1=O (configuration not stated)	-0.2
COC(=O)C1=C(C)N=C2SC(C#N)=C(N)N2C1c1ccc(F)cc1 (configuration not stated)	-0.52
CCOC(C#CCN(CC)CC)(c1ccccc1)c1ccccc1	1.31
O=C(c1cc(O)c(O)c([N+](=O)[O-])c1)c1ccccc1F	-0.16
CCOC(=O)c1cc(C(C)(C)C)n(-c2ccc(N3CCOCC3)cc2)c1C	1.22
OC1c2ccccc2-c2ccccc2C1O (configuration not stated)	-0.24
O=C(Nc1ccc(N2C(=O)c3cccnc3C2=O)cc1)c1ccco1	-1.3
COc1ccc(CC2CCC(=NOC(=O)c3ccc([N+](=O)[O-])cc3)CC2)cc1 (configuration not stated)	0.97
CCCS(=O)(=O)N1CCN(C(=O)c2ccco2)CC1	2.71
COC(=O)c1ccc(C2C3=C(CC(c4cccs4)CC3=O)Nc3ccccc3N2C(=O)C2CC2)cc1 (configuration not stated)	-0.13
Cc1cc(C)c(C#N)c(N2CCN(c3ccccc3)CC2)n1	3.24*
CCOC(=O)C1=C(C)Nc2nnnn2C1c1ccccn1 (configuration not stated)	2.26
CCC(=O)N1c2ccccc2-c2nnc(SC)nc2OC1c1cccn1C (configuration not stated)	-2.31
N#C/C(=N\Nc1ccc(Cl)cc1)C(=O)C1CC1	2.48
